Results reported in PubChem BioAssay (Tox21).
Several values for one entry are separate records, joined by “and”; a condition that tells them apart may be missing. Identical values can stand only once. Results filed as inconclusive are left out. A call without a number means that no potency is given here. Activity calls are given as the source filed them. Unless noted, calls come from the whole dose curve; as a rule, active = well fitted curve in the direction sought with a large enough effect in the repeat runs; inconclusive = weak or mixed curves; inactive = no such curve, though single readings can be large; an effect the other way counts as inactive or inconclusive.

What was measured:
[1] = qHTS assay to identify small molecule antagonists of the glucocorticoid receptor (GR) signaling pathway - cell viability counter screen (AID 720693); note: nearly all actives have a fitted effect of over 55% in size; note: potency is the fitted concentration of half-maximal effect
[2] = qHTS assay for identifying genotoxic compounds that show differential cytotoxicity against isogenic chicken DT40 cell lines with known DNA damage response pathways - wild type cell line (AID 743012); note: nearly all actives have a fitted effect of over 60% in size; note: potency is the fitted concentration of half-maximal effect
How it was run: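 First, wild type DT40 cells were plated at 300 per well and equilibrated about 0.5 h at 37 C/5% CO2. Next, compounds in DMSO were added and exposure lasted 40 h. Finally, CellTiter-Glo was added for 30 min at room temperature and luminescence recorded.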

[3] = qHTS assay for identifying genotoxic compounds that show differential cytotoxicity against isogenic chicken DT40 cell lines with known DNA damage response pathways - Rev3 mutant cell line (AID 743014); note: nearly all actives have a fitted effect of over 55% in size; note: potency is the fitted concentration of half-maximal effect
[4] = qHTS assay to identify small molecule antagonists of the androgen receptor (AR) signaling pathway - cell viability counter screen (AID 743033; note: nearly all actives have a fitted effect of over 45% in size)
[5] = qHTS assay to identify small molecule antagonists of the androgen receptor (AR) signaling pathway using the MDA cell line - cell viability counter screen (AID 743041; note: nearly all actives have a fitted effect of over 45% in size; note: potency is the fitted concentration of half-maximal effect)
How it was run: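 R1881-driven MDA-kb2 AR-luc cells, 3,000/well, were dosed with library compounds for 16 h; cell health came from CellTiter-Fluor fluorescence in the reporter wells.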

[6] = qHTS assay for identifying genotoxic compounds that show differential cytotoxicity against isogenic chicken DT40 cell lines with known DNA damage response pathways - Rad54/Ku70 mutant cell line (AID 743015); note: nearly all actives have a fitted effect of over 60% in size; note: potency is the fitted concentration of half-maximal effect
[7] = molecular target: Androgen receptor (Homo sapiens) (UniProt P10275); assay: qHTS assay to identify small molecule antagonists of the androgen receptor (AR) signaling pathway (AID 743035; active = well fitted inhibition curve with a large enough effect in the signal ratio in the repeat runs, not every such curve was filed as active; the % refers to the signal ratio)
How it was run: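 Beta-lactamase FRET read (2 h RT incubation with LiveBLAzer B/G) following 16 h of compound plus R1881 treatment of AR-UAS-bla HEK293 cells, which had been pre-incubated 4 h at 37C.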

[8] = molecular target: Androgen receptor (Homo sapiens) (UniProt P10275); assay: qHTS assay to identify small molecule agonists of the androgen receptor (AR) signaling pathway using the MDA cell line (AID 743040; note: nearly all actives have a fitted effect of over 20% in size)
How it was run: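 After a 5 h incubation at 37C and 0% CO2, MDA-kb2 reporter cells were dosed with compounds in DMSO and kept 16 h under the same conditions. Luciferase activity was then read as luminescence with ONE-Glo.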

[9] = molecular target: Androgen receptor (Homo sapiens) (UniProt P10275); assay: qHTS assay to identify small molecule antagonists of the androgen receptor (AR) signaling pathway using the MDA cell line (AID 743042; note: nearly all actives have a fitted effect of over 55% in size)
How it was run: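 Antagonist mode: compounds plus R1881 agonist added to MDA-kb2 AR-luc cells, incubated 16 h at 37C. Luciferase reporter luminescence quantified, with multiplexed CellTiter-Fluor readout for cell viability.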

[10] = molecular target: Androgen receptor (Homo sapiens) (UniProt P10275); assay: qHTS assay to identify small molecule agonists of the androgen receptor (AR) signaling pathway (AID 743036; active = well fitted activation curve with a large enough effect in the signal ratio in the repeat runs, with a control signal flat, not every such curve was filed as active; the % refers to the signal ratio)
How it was run: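 HEK293 cells stably carrying a UAS-driven beta-lactamase reporter (GeneBLAzer AR-UAS-bla-GripTite) were plated at 2,000 cells/well, rested 4 h at 37C, then exposed to compounds in DMSO for 16 h. LiveBLAzer B/G FRET substrate was added for 2 h at room temperature; fluorescence read.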

Androgen receptor (Homo sapiens), sequence (P10275 whole entry, looked up): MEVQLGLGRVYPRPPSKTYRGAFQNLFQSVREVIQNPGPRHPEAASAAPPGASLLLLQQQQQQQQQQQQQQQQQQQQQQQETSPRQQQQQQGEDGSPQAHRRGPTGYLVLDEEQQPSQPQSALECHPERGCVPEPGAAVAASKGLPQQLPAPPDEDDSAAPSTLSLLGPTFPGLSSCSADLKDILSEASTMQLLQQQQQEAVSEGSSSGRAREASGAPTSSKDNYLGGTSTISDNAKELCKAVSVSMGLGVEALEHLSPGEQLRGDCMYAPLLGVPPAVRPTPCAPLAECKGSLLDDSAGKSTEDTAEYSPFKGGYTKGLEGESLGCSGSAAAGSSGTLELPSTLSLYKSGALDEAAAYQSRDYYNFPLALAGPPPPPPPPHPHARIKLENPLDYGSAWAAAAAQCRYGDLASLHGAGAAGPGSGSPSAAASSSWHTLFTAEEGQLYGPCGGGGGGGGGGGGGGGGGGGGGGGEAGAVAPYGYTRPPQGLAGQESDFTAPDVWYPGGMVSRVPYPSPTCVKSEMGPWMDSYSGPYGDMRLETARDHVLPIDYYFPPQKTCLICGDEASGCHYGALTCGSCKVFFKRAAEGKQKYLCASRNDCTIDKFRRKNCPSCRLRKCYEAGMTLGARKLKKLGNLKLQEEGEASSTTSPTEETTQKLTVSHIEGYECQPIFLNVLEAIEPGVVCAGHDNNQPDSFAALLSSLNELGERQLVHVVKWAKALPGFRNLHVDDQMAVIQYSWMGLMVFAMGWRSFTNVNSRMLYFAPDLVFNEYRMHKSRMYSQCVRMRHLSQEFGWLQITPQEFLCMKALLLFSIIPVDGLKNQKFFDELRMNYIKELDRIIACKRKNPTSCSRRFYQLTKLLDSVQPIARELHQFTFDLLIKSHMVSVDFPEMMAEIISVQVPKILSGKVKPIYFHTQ

| SMILES | Potency [1] | Potency [2] | Potency [3] | Potency [4] | Potency [5] | Potency [6] | Potency [7] | Potency [8] | Potency [9] | Potency [10] |
| --- | --- | --- | --- | --- | --- | --- | --- | --- | --- | --- |
| NC(N)=NCC1COc2ccccc2O1 (centres undefined) | inactive | inactive | inactive | inactive | inactive |  |  |  |  |  |
| CC(=O)c1ccc2c(c1)N(CCCN1CCN(CCO)CC1)c1ccccc1S2 | inactive | 13.3 µM (active) | 26.6 µM (active) |  | inactive | 21.1 µM (active) |  |  |  |  |
| CCC(=O)OCC(=O)[C@@]1(OC(=O)CC)[C@H](C)C[C@H]2[C@@H]3CCC4=CC(=O)C=C[C@]4(C)[C@@]3(F)[C@@H](O)C[C@@]21C | inactive | 23.7 µM (active) | 29.8 µM (active) |  | inactive | 26.6 µM (active) |  |  |  |  |
| Cc1c(N)nc(C(CC(N)=O)NCC(N)C(N)=O)nc1C(=O)NC(C(=O)NC(C)C(O)C(C)C(=O)NC(C(=O)NCCc1nc(-c2nc(C(=O)NCCCN[C@@H](C)c3ccccc3)cs2)cs1)C(C)O)C(O[C@@H]1O[C@@H](CO)[C@@H](O)[C@H](O)[C@@H]1O[C@H]1O[C@H](CO)[C@@H](O)[C@H](OC(N)=O)[C@@H]1O)c1cnc[nH]1 (some centres undefined) | inactive | 1.19 µM (active) | 0.944 µM (active) | inactive |  |  |  |  |  |  |
| Cc1c(Cl)cccc1Nc1ncccc1C(=O)O | inactive | inactive | inactive | inactive | inactive |  |  |  |  |  |
| CCN(CC)CCCC(C)Nc1cc(/C=C/c2ccccc2Cl)nc2cc(Cl)ccc12 (centres undefined) | inactive | 26.6 µM (active) | 29.8 µM (active) |  | inactive | 29.8 µM (active) |  |  |  |  |
| O=P(O)(O)OC(Cn1cncn1)(Cn1cncn1)c1ccc(F)cc1F | inactive | inactive | inactive | inactive | inactive |  | inactive | inactive | inactive |  |
| C=CCN1CCCC1CNC(=O)c1cc(S(N)(=O)=O)cc(OC)c1OC (centres undefined) | inactive | inactive | inactive | inactive | inactive |  |  |  |  |  |
| NCCC(=O)[N-][C@@H](Cc1cnc[nH]1)C(=O)O.[Zn] | inactive | inactive | inactive | inactive | inactive |  |  |  |  |  |
| COc1ccc(/C=C/C(=O)OCCC(C)C)cc1 | inactive | inactive | inactive |  | inactive | inactive |  |  |  |  |
| NC(Cc1ccccc1)C(=O)O (centres undefined) | inactive | inactive | inactive |  | inactive | inactive |  |  |  |  |
| C=CCCCCCCCCC(=O)OC | inactive | inactive | inactive | inactive | inactive |  |  |  |  |  |
| CC1(C)C2CC[C@]3(C)[C@H](C(=O)C=C4[C@@H]5C[C@@](C)(C(=O)O)CC[C@]5(C)CC[C@]43C)[C@@]2(C)CC[C@@H]1O[C@H]1O[C@H](C(=O)O)[C@@H](O)[C@H](O)[C@H]1O[C@@H]1O[C@H](C(=O)O)[C@@H](O)[C@H](O)[C@H]1O (some centres undefined) | inactive | inactive | inactive |  | inactive | inactive |  |  |  |  |
| FCOC(C(F)(F)F)C(F)(F)F | inactive | inactive | inactive |  | inactive | inactive |  |  |  |  |
| O=C(O)c1ccc(NC(=O)[C@H](Cc2ccc(O)cc2)NC(=O)c2ccccc2)cc1 | inactive | inactive | inactive | inactive | inactive |  | inactive | inactive | inactive | inactive |
| CC(=O)Nc1ccc(NC(=S)NC(=O)c2ccc(C(C)(C)C)cc2)cc1 | inactive | 2.66 µM (active) | 2.66 µM (active) | inactive | inactive |  |  |  |  |  |
| CC(=O)Oc1cc(C)c(OC(C)=O)c2ccccc12 | inactive | 21.1 µM (active) | 23.7 µM (active) |  | inactive | 23.7 µM (active) |  |  |  |  |
| CCC(=O)O[C@@H]1CC(=O)O[C@H](C)C/C=C/C=C/[C@H](O)[C@H](C)C[C@H](CC=O)[C@H](O[C@@H]2O[C@H](C)[C@@H](O[C@H]3C[C@@](C)(O)[C@@H](OC(=O)CC)[C@H](C)O3)[C@H](N(C)C)[C@H]2O)[C@H]1OC | inactive | inactive | inactive | inactive |  |  |  |  |  |  |
| CCCCCC(O)/C=C/C=O (centres undefined) | inactive | inactive | inactive |  | inactive | inactive |  |  |  |  |
| CCN(CC)CCC(=O)N1c2ccccc2Sc2ccc(Cl)cc21 | inactive | 8.41 µM (active) | 10.6 µM (active) | inactive |  |  |  |  |  |  |
| CCN(CC)CCOCCOC(=O)C(CC)(CC)c1ccccc1 | inactive | 3.35 µM (active) | 1.88 µM (active) |  | inactive | 4.73 µM (active) |  |  |  |  |

| SMILES | Potency [1] | Potency [2] | Potency [3] | Potency [4] | Potency [5] | Potency [6] | Potency [7] | Potency [8] | Potency [9] | Potency [10] |
| --- | --- | --- | --- | --- | --- | --- | --- | --- | --- | --- |
| CCN(CC)CCOc1ccc2nc(N(C)C)sc2c1 | inactive | 1.19 µM (active) | 1.68 µM (active) | inactive | inactive |  |  |  |  |  |
| CCCc1nc(C(C)(C)O)c(C(=O)OCc2oc(=O)oc2C)n1Cc1ccc(-c2ccccc2-c2nn[nH]n2)cc1 | inactive | inactive | inactive | inactive |  |  |  |  |  |  |
| CCCCCCCCCCCCCCCCCC(=O)[O][Al] | inactive | inactive | inactive | inactive | inactive |  |  |  |  |  |
| Cc1cc(C(=O)NNCc2ccccc2)no1 | inactive | inactive | inactive | inactive | inactive |  |  |  |  |  |
| CC(=O)O[C@H]1C[C@@H]2CC[C@@H]3[C@H](CC[C@@]4(C)[C@H]3C[C@H](N3CC[N+](C)(C)CC3)[C@@H]4OC(C)=O)[C@@]2(C)C[C@@H]1N1CC[N+](C)(C)CC1 | inactive | inactive | inactive | inactive | inactive |  |  |  |  |  |
| CC(C)(C)C(=O)OCOC(=O)[C@@H]1N2C(=O)[C@@H](N=CN3CCCCCC3)[C@H]2SC1(C)C | inactive | inactive | inactive |  | inactive | inactive |  |  |  |  |
| O=C(Cc1cccs1)N[C@@H]1C(=O)N2C(C(=O)[O-])=C(C[n+]3ccccc3)CS[C@H]12 | inactive | inactive | inactive | inactive | inactive |  | inactive | inactive | inactive | inactive |
| COc1ccc(C[C@H](C)NC[C@@H](O)c2ccc(O)c(NC=O)c2)cc1 | inactive | 26.6 µM (active) |  | inactive |  | 26.6 µM (active) |  |  |  |  |
| NNc1nnc(Cc2ccncc2)c2ccccc12 | inactive | inactive | inactive |  | inactive |  | inactive | inactive | inactive |  |
| CCCCC/C=C\CCC(=O)N[C@H]1[C@H](Oc2c3cc4cc2Oc2ccc(cc2Cl)[C@@H](O[C@@H]2O[C@H](CO)[C@@H](O)[C@H](O)[C@H]2NC(C)=O)[C@@H]2NC(=O)[C@H](NC(=O)[C@@H]4NC(=O)[C@H]4NC(=O)[C@@H](Cc5ccc(c(Cl)c5)O3)NC(=O)[C@H](N)c3ccc(O)c(c3)Oc3cc(O)cc4c3)c3ccc(O)c(c3)-c3c(O[C@H]4O[C@H](CO)[C@@H](O)[C@H](O)[C@@H]4O)cc(O)cc3[C@@H](C(=O)O)NC2=O)O[C@H](CO)[C@@H](O)[C@@H]1O | inactive | inactive |  | inactive |  | inactive |  |  |  |  |
| C[C@@](Cc1ccc(O)c(O)c1)(NN)C(=O)O | inactive | 29.8 µM (active) | 29.8 µM (active) |  | inactive |  |  |  |  |  |
| CC(C)[C@H](N)C(=O)OCC(CO)OCn1cnc2c(=O)[nH]c(N)nc21 (some centres undefined) | inactive | inactive | inactive | inactive | inactive |  |  |  |  |  |
| CCOC(=O)c1c[nH]c2cc(OCC(C)C)c(OCC(C)C)cc2c1=O | inactive | inactive |  | inactive | inactive | inactive |  | inactive | inactive | inactive |
| C[C@]12C=CC(=O)N[C@@H]1CC[C@@H]1[C@@H]2CC[C@]2(C)[C@@H](C(=O)Nc3cc(C(F)(F)F)ccc3C(F)(F)F)CC[C@@H]12 | inactive | 4.22 µM (active) |  | inactive |  | 2.66 µM (active) |  |  |  |  |
| COc1ccc2c(c1)N(C[C@H](C)CN(C)C)c1ccccc1S2 | inactive | 11.4 µM (active) | 11.4 µM (active) |  | inactive |  |  |  |  |  |
| Cc1cc(C)c(NC(=O)C[C@H](CC(=O)O)c2cccc3ccccc23)c(C(=O)N2CCC3(CCCC3)CC2)c1 | inactive | inactive |  | inactive | inactive | inactive |  | inactive | inactive | inactive |
| CC(=O)[C@]1(O)Cc2c(O)c3c(c(O)c2[C@@H](O[C@H]2C[C@H](N)[C@H](O)[C@H](C)O2)C1)C(=O)c1c(O)cccc1C3=O | 3.01 µM (active) | 18.8 nM (active) and 21.1 nM (active) | 0.0188 µM (active) |  | 11.9 µM (active) |  |  |  |  |  |
| CC[C@H]1NC(=O)[C@@H](NC(=O)c2ncccc2O)[C@@H](C)OC(=O)[C@H](c2ccccc2)NC(=O)[C@@H]2CC(=O)CCN2C(=O)[C@H](Cc2ccccc2)N(C)C(=O)[C@@H]2CCCN2C1=O | inactive | inactive |  | inactive | inactive | inactive | inactive | inactive | inactive | inactive |
| OC[C@H]1O[C@@H](O[C@H]2[C@H](O)[C@@H](O)[C@H](O)O[C@@H]2CO)[C@H](O)[C@@H](O)[C@@H]1O | inactive | inactive |  | inactive | inactive | inactive | inactive | inactive | inactive |  |
| OC[C@@H](O)C(O)[C@H](O)CO | inactive | inactive | inactive |  | inactive |  |  |  |  |  |
| CC[C@H]1OC(=O)[C@H](C)[C@@H](O[C@H]2C[C@@](C)(OC)[C@@H](O)[C@H](C)O2)[C@H](C)[C@@H](O[C@@H]2O[C@H](C)C[C@H](N(C)C)[C@H]2O)[C@](C)(O)C[C@@H](C)[C@@H]2N[C@@H](COCCOC)O[C@@H]([C@H]2C)[C@]1(C)O | inactive | inactive |  | inactive |  | inactive |  |  |  |  |
